In the test the target is 15-hydroxyprostaglandin dehydrogenase [NAD(+)] (Homo sapiens) (UniProt P15428). The test can be described thus: Thermal Shift Assay for Inhibitors of HPGD (15-Hydroxyprostaglandin Dehydrogenase). The note with it: Recombinant HPGD thermal shift, SYPRO orange DSF, at 250 µM, stronger effect = higher value. As for the experimental part:
Assay Overview: Human 15-Hydroxyprostaglandin dehydrogenase (HPGD) catalyzes the inactivation of prostaglandin E2, and plays a major role in cancer biology by antagonizing the oncogenic potential of cyclooxygenase type 2 (COX2). Studies to assess the stability of human 15-PGDH in presence of compounds was performed as described (Niesen et al., 2007) with variations. References 1. Myung SJ, Rerko RM, Yan M, Platzer P, Guda K, Dotson A, Lawrence E, Dannenberg AJ, Lovgren AK, Luo G, Pretlow TP, Newman RA, Willis J, Dawson D, Markowitz SD. 15-Hydroxyprostaglandin dehydrogenase is an in vivo suppressor of colon tumorigenesis. Proc Natl Acad Sci U S A. 2006 Aug 8;103(32):12098-102. 2. Yan M, Rerko RM, Platzer P, Dawson D, Willis J, Tong M, Lawrence E, Lutterbaugh J, Lu S, Willson JK, Luo G, Hensold J, Tai HH, Wilson K, Markowitz SD. 15-Hydroxyprostaglandin dehydrogenase, a COX-2 oncogene antagonist, is a TGF-beta-induced suppressor of human gastrointestinal cancers. Proc Natl Acad Sci U S A. 2004 Dec 14;101(50):17468-73. 3. […]
HPGD was diluted to a final assay concentration of 1 uM in 100 mM Tris buffer, pH 8.0, containing 0.01% Tween-20 and 1:1000 SYPRO orange dye. […] Heat denaturation curves were recorded using a RT-PCR instrument (Mx3005p, Agilent) applying a temperature gradient of 2 degree C/min. […]

The source made the active and inactive calls.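 Rule for the calls: active = melting temperature shift above 3 C; inconclusive = shift above 1 C but not above 3 C; inactive = the rest.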

Here are results for 1 molecule from PubChem BioAssay AID2427 (National Center for Advancing Translational Sciences (NCATS), 2010).

15-hydroxyprostaglandin dehydrogenase [NAD(+)] (Homo sapiens), sequence (P15428 whole entry, looked up): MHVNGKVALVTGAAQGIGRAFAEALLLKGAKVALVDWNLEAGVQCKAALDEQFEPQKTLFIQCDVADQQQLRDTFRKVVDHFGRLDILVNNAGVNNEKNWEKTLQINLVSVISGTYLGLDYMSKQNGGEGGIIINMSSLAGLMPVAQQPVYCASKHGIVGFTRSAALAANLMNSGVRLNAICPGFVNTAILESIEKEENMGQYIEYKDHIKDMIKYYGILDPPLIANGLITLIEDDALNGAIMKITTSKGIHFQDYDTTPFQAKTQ

In the case of `O=P1(Nc2ccc(F)cc2)COc2ccccc2OC1`, the thermal shift (delta Tm) was 0.5 C (inactive). Besides, where the note is “measured here: delta Tm with NADH cofactor”, the thermal shift (delta Tm) is 3.3 C.
